Source: article PMC4102417

tested on: murine 3T3 fibroblasts; experiment: primary screen, percent viability or growth; higher = less effect of the substance
Method: Similarly, for measuring the cytotoxicity concentration (CC50) for 3T3 fibroblast cells, cultures were incubated with drugs for 72 hours and developed using Alamar Blue (Alamar Biosciences Inc, Sacramento, CA) as previously described.

Question: For `C=CC(C1=CC(=O)C(OC)=CC1=O)c1ccc(OC)cc1` (stereo not shown), which “Mammalian (3T3) cell % growth at 10 uM” value is on record?
Answer: The value was 1.2%.

Question: Which “Mammalian (3T3) cell % growth at 10 uM” value does the source give for `COC(=O)C1=C(C)NC(C)=C(C(=O)OCCN(C)Cc2ccccc2)C1c1cccc([N+](=O)[O-])c1` (stereo not shown) here?
Answer: Its value is 99.8%.

Question: How did the “Mammalian (3T3) cell % growth at 10 uM” value turn out when `COc1cc(O)c2c(=O)cc(-c3ccc(OC)c(-c4c(O)cc(O)c5c(=O)cc(-c6ccc([O-])cc6)oc45)c3)oc2c1.[K+]` was run?
Answer: Its value is 4.2%.

Question: Which “Mammalian (3T3) cell % growth at 10 uM” value does the source give for `CN(C)CCC=C1c2ccccc2CCc2ccccc21` here?
Answer: Its value is 100%.

Question: How did the “Mammalian (3T3) cell % growth at 10 uM” value turn out when `CCCCCCc1ccc(O)cc1O.Nc1c2ccccc2nc2ccccc12` was run?
Answer: Its value is 53.7%.

Question: Which “Mammalian (3T3) cell % growth at 10 uM” value does the source give for `COc1ccc2[nH]cc(CCN)c2c1.Cl` here?
Answer: Its value is 24.2%.

Question: With `Cl.OC(c1cc(C(F)(F)F)nc2c(C(F)(F)F)cccc12)C1CCCCN1` (stereo not shown) as the compound, how does the “Mammalian (3T3) cell % growth at 10 uM” value read?
Answer: Its value is 94.7%.

Question: For `Oc1cc2c(cc1O)C1c3ccc(O)c(O)c3OCC1(O)C2` (stereo not shown), which “Mammalian (3T3) cell % growth at 10 uM” value is on record?
Answer: Its value is 100%.

Question: Which “Mammalian (3T3) cell % growth at 10 uM” value does the source give for `CC(Cc1cccc(C(F)(F)F)c1)NCCOC(=O)c1ccccc1` (stereo not shown) here?
Answer: The value was 96.6%.

Question: For `CC(=O)OC1CC2C(C)(C)C(=O)C3OC3C2(C)C2CCC3(C)C(c4ccoc4)OC(=O)C4OC43C12C` (stereo not shown), which “Mammalian (3T3) cell % growth at 10 uM” value is on record?
Answer: Its value is 73.4%.

Question: With `CC(C1OC(C)(C)C(O)C1O)C1CCC2(C)C3=CCC4C(C)(C)C(=O)CCC4(C)C3CCC12C` (stereo not shown) as the compound, how does the “Mammalian (3T3) cell % growth at 10 uM” value read?
Answer: Its value is 92.7%.

Question: For `O=c1cc(-c2ccccc2)oc2cc(O)c(O)c(O)c12`, which “Mammalian (3T3) cell % growth at 10 uM” value is on record?
Answer: Its value is 4.9%.

Question: Which “Mammalian (3T3) cell % growth at 10 uM” value does the source give for `CC(=O)OC1CCC2(C)C(CC(OC(C)=O)C3(C)C2CCC2(C)C(c4ccoc4)OC(=O)C4OC423)C1(C)C` (stereo not shown) here?
Answer: Its value is 96.7%.

Question: `CCOC(=O)C1=C(COCCN)NC(C)=C(C(=O)OC)C1c1ccccc1Cl.O=S(=O)(O)c1ccccc1` (stereo not shown) was tested. Which “Mammalian (3T3) cell % growth at 10 uM” value did it give?
Answer: The value was 100%.

Question: `Nc1nc(=S)c2[nH]cnc2[nH]1` was tested. Which “Mammalian (3T3) cell % growth at 10 uM” value did it give?
Answer: The value was 98.3%.

Question: For `CC(=O)OC1c2c(ccc3ccc(=O)oc23)OC(C)(C)C1OC(=O)CC(C)C` (stereo not shown), which “Mammalian (3T3) cell % growth at 10 uM” value is on record?
Answer: The value was 81.2%.
